{"source": "the supplement of paper PMC8728848", "binders": {"B1": {"name": "Apa (Mycobacterium tuberculosis), Rv1860 (protein)", "chain": "MHQVDPNLTRRKGRLAALAIAAMASASLVTVAVPATANADPEPAPPVPTTAASPPSTAAAPPAPATPVAPPPPAAANTPNAQPGDPNAAPPPADPNAPPPPVIAPNAPQPVRIDNPVGGFSFALPAGWVESDAAHFDYGSALLSKTTGDPPFPGQPPPVANDTRIVLGRLDQKLYASAEATDSKAAARLGSDMGEFYMPYPGTRINQETVSLDANGVSGSASYYEVKFSDPSKPNGQIWTGVIGSPAANAPDAGPPQRWFVVWLGTANNPVDKGAAKALAESIRPLVAPPPAPAPAPAEPAPAPAPAGEVAPTPTTPTPQRTLPA"}}, "assay_in_all_cases": "glycan array binding signal (z-score within array); higher = stronger binding", "settings_in_all_cases": "glycan notation: IUPAC condensed, linker removed", "key": {"[1]": {"biological_target": "Fuc(a1-2)Gal(b1-3)GalNAc(a1-3)[Fuc(a1-2)]Gal(b1-4)Glc", "procedure,_shortened": "(§1)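 From the Consortium for Functional Glycomics database, 3228 arrays were curated, keeping only those whose protein sequence was available. Binding is given as a within-array Z-score averaged across arrays sharing a protein sequence and across linkers. Negative Z-scores can be read as non-binding.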"}, "[2]": {"biological_target": "Fuc(a1-2)Gal(b1-3)GalNAc(b1-3)Gal", "procedure,_shortened": "as §1"}, "Fuc(a1-2)Gal(b1-4)Glc6S": {"biological_target": "Fuc(a1-2)Gal(b1-4)Glc6S", "procedure,_shortened": "as §1"}, "[3]": {"biological_target": "Fuc(a1-2)Gal6S(b1-3)GlcNAc6S", "procedure,_shortened": "as §1"}, "[4]": {"biological_target": "Fuc(a1-2)Gal6S(b1-4)Glc6S", "procedure,_shortened": "as §1"}, "[5]": {"biological_target": "Fuc(a1-2)[Gal(a1-3)]Gal(b1-3)GlcNAc(b1-2)Man(a1-3)[Fuc(a1-2)[Gal(a1-3)]Gal(b1-3)GlcNAc(b1-2)Man(a1-6)]Man(b1-4)GlcNAc(b1-4)[Fuc(a1-6)]GlcNAc", "procedure,_shortened": "as §1"}, "[6]": {"biological_target": "Fuc(a1-2)[Gal(a1-3)]Gal(b1-4)[Fuc(a1-3)]Glc", "procedure,_shortened": "as §1"}, "[7]": {"biological_target": "Fuc(a1-2)[Gal(a1-3)]Gal(b1-4)[Fuc(a1-3)]GlcNAc", "procedure,_shortened": "as §1"}, "[8]": {"biological_target": "Fuc(a1-2)[GalNAc(a1-3)]Gal(b1-3)GalNAc(a1-3)[Fuc(a1-2)]Gal(b1-4)GlcNAc", "procedure,_shortened": "as §1"}, "[9]": {"biological_target": "Fuc(a1-2)[GalNAc(a1-3)]Gal(b1-3)GalNAc(b1-3)Gal(a1-4)Gal(b1-4)Glc", "procedure,_shortened": "as §1"}, "[10]": {"biological_target": "Fuc(a1-2)[GalNAc(a1-3)]Gal(b1-4)GlcNAc", "procedure,_shortened": "as §1"}, "[11]": {"biological_target": "Fuc(a1-3)[Gal(b1-4)]Glc6S", "procedure,_shortened": "as §1"}, "[12]": {"biological_target": "Fuc(a1-3)[Gal(b1-4)]GlcNAc(b1-3)Gal(b1-4)[Fuc(a1-3)]GlcNAc", "procedure,_shortened": "as §1"}, "[13]": {"biological_target": "Fuc(a1-3)[Gal(b1-4)]GlcNAc6S", "procedure,_shortened": "as §1"}, "Fuc(a1-4)GlcNAc": {"biological_target": "Fuc(a1-4)GlcNAc", "procedure,_shortened": "as §1"}, "Gal(b1-3)GlcNAc(b1-2)Man": {"biological_target": "Gal(b1-3)GlcNAc(b1-2)Man", "procedure,_shortened": "as §1"}, "[14]": {"biological_target": "Gal(b1-3)GlcNAc(b1-2)Man(a1-3)[Gal(b1-3)GlcNAc(b1-2)Man(a1-6)]Man(b1-4)GlcNAc(b1-4)GlcNAc", "procedure,_shortened": "as §1"}, "[15]": {"biological_target": "Gal(b1-3)GlcNAc(b1-3)Gal(b1-3)GlcNAc", "procedure,_shortened": "as §1"}, "Gal(b1-3)GlcNAc6S": {"biological_target": "Gal(b1-3)GlcNAc6S", "procedure,_shortened": "as §1"}, "[16]": {"biological_target": "Gal(b1-4)GalNAc(b1-3)[Fuc(a1-2)]Gal(b1-4)GlcNAc", "procedure,_shortened": "as §1"}, "[17]": {"biological_target": "Gal(b1-4)GlcNAc(a1-6)Gal(b1-4)GlcNAc", "procedure,_shortened": "as §1"}, "[18]": {"biological_target": "Gal(b1-4)GlcNAc(b1-2)Man(a1-3)[Gal(b1-4)GlcNAc(b1-2)Man(a1-6)]Man(b1-4)GlcNAc(b1-4)[Fuc(a1-6)]GlcNAc", "procedure,_shortened": "as §1"}, "[19]": {"biological_target": "Gal(b1-4)GlcNAc(b1-2)[Gal(b1-4)GlcNAc(b1-4)]Man(a1-3)[GlcNAc(b1-4)][Gal(b1-4)GlcNAc(b1-2)[Gal(b1-4)GlcNAc(b1-6)]Man(a1-6)]Man(b1-4)GlcNAc(b1-4)GlcNAc", "procedure,_shortened": "as §1"}, "[20]": {"biological_target": "Gal(b1-4)GlcNAc(b1-3)Gal(b1-3)GlcNAc", "procedure,_shortened": "as §1"}, "[21]": {"biological_target": "Gal(b1-4)GlcNAc(b1-3)Gal(b1-4)GlcNAc", "procedure,_shortened": "as §1"}, "Gal(b1-4)GlcNAc6P": {"biological_target": "Gal(b1-4)GlcNAc6P", "procedure,_shortened": "as §1"}, "[22]": {"biological_target": "GalNAc(b1-4)GlcNAc(b1-2)Man", "procedure,_shortened": "as §1"}, "GalNAc(b1-4)GlcNAc6S": {"biological_target": "GalNAc(b1-4)GlcNAc6S", "procedure,_shortened": "as §1"}, "GalNAc6S(b1-4)GlcNAc": {"biological_target": "GalNAc6S(b1-4)GlcNAc", "procedure,_shortened": "as §1"}, "Glc(b1-4)Glc": {"biological_target": "Glc(b1-4)Glc", "procedure,_shortened": "as §1"}}, "note": "This is one part of a sample in which the strongest signals are shown more often than they occur.", "data": [{"binder": "B1", "values": [{"measurement": "glycan array binding signal (z-score)", "setting": "[1]", "value": 2.08}, {"measurement": "glycan array binding signal (z-score)", "setting": "[2]", "value": 4.21}, {"measurement": "glycan array binding signal (z-score)", "setting": "Fuc(a1-2)Gal(b1-4)Glc6S", "value": -0.06}, {"measurement": "glycan array binding signal (z-score)", "setting": "[3]", "value": 2.87}, {"measurement": "glycan array binding signal (z-score)", "setting": "[4]", "value": 1.9}, {"measurement": "glycan array binding signal (z-score)", "setting": "[5]", "value": 0.338}, {"measurement": "glycan array binding signal (z-score)", "setting": "[6]", "value": -0.318}, {"measurement": "glycan array binding signal (z-score)", "setting": "[7]", "value": 0.273}, {"measurement": "glycan array binding signal (z-score)", "setting": "[8]", "value": 14.3}, {"measurement": "glycan array binding signal (z-score)", "setting": "[9]", "value": 5.64}, {"measurement": "glycan array binding signal (z-score)", "setting": "[10]", "value": -0.327}, {"measurement": "glycan array binding signal (z-score)", "setting": "[11]", "value": 0.898}, {"measurement": "glycan array binding signal (z-score)", "setting": "[12]", "value": 0.272}, {"measurement": "glycan array binding signal (z-score)", "setting": "[13]", "value": 1.94}, {"measurement": "glycan array binding signal (z-score)", "setting": "Fuc(a1-4)GlcNAc", "value": -0.036}, {"measurement": "glycan array binding signal (z-score)", "setting": "Gal(b1-3)GlcNAc(b1-2)Man", "value": 2.77}, {"measurement": "glycan array binding signal (z-score)", "setting": "[14]", "value": -0.376}, {"measurement": "glycan array binding signal (z-score)", "setting": "[15]", "value": -0.31}, {"measurement": "glycan array binding signal (z-score)", "setting": "Gal(b1-3)GlcNAc6S", "value": -0.259}, {"measurement": "glycan array binding signal (z-score)", "setting": "[16]", "value": 5.04}, {"measurement": "glycan array binding signal (z-score)", "setting": "[17]", "value": 0.281}, {"measurement": "glycan array binding signal (z-score)", "setting": "[18]", "value": -0.333}, {"measurement": "glycan array binding signal (z-score)", "setting": "[19]", "value": 0.024}, {"measurement": "glycan array binding signal (z-score)", "setting": "[20]", "value": -0.238}, {"measurement": "glycan array binding signal (z-score)", "setting": "[21]", "value": -0.271}, {"measurement": "glycan array binding signal (z-score)", "setting": "Gal(b1-4)GlcNAc6P", "value": -0.455}, {"measurement": "glycan array binding signal (z-score)", "setting": "[22]", "value": -0.412}, {"measurement": "glycan array binding signal (z-score)", "setting": "GalNAc(b1-4)GlcNAc6S", "value": -0.421}, {"measurement": "glycan array binding signal (z-score)", "setting": "GalNAc6S(b1-4)GlcNAc", "value": 2.78}, {"measurement": "glycan array binding signal (z-score)", "setting": "Glc(b1-4)Glc", "value": 2.25}]}]}
